Laboratory results taken from the supplement of paper PMC6555819.

Tested on: PPARg DBDmut IVT, anti-PPARg (DBD mutation: PPARg1 K132A/R137A, NR concentration 270 nM)
Test: PBM binding z-score (relative to random genomic background probes); higher = stronger binding; sequences stand for … in GC…GCGATTGACAGCGTAGAATGAAGG
Summary of the method: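 Each nuclear receptor dimer, without ligand, was incubated for 1 h on custom Agilent 4×180K protein-binding microarrays. Binding was detected with antibodies against each partner (one per run), and scanned fluorescence was regression-normalized. The binding z-scores are referenced to random human genomic background probes.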

| Sequence | PBM binding z-score |
| --- | --- |
| TCATTTAGGTAAAAGGTGAAAGTCGGTGTGGTAA | 1.44 |
| CCTAGTTAGTCAGGAGGTCACACACCGGATATGA | 0.693 |
| TATACAGGGTCAAAGGCCAGAGGACGAATGTCGA | 2.72 |
| GTACCAAGGTGAATAGGTGGTTGATGAGTAGGCG | -0.307 |
| CGAACGAGGGCAGGAGTTGATAGCAAATGCCGAT | -0.762 |
| CCTTACGGGTCACGAGGCTATAGCACGACGAGCG | -0.248 |
| TCTATTAGTTGAAGGACAACCGACGAGTCCGTTT | 1.19 |
| CGTCCAAGGCCATAGGAGGTCAGTGAAGACAGAT | -0.658 |
| CCTACTGGGCCATTCAGAGGTCATTCATCATATG | 0.03 |
| AGAATGAGGTTATACGTGGATCAGGGAAGAAAGT | 0.938 |
| TCATATATGTAATACAGGTGAAAGTCGGCATCTA | 1.75 |
| ATCGAAAGGTCGGGGTGAGTATAGAGAAAGGGAA | 2.25 |
| ATCTCTAGGTAAAGTTCAGGGAAAGATCGATAGA | 1.09 |
| ATATGTAGGTTACATCCGGGTCACTCAGGCTATG | 3.51 |
| GCTAGAAGGCCATTTGGGTCACTCAATGACGGGC | -0.532 |
| GGAACGAGGGCTAGTTGATAGCAGAGTTTGATGG | -0.827 |
| TGAACGAGGTTAAAGATCAGGGAACGTGGCGTCG | -0.0335 |
| TCATATAGGTAAAGATGAAAGTCGAACGATATGA | 0.63 |
| AGAACGAGGGCAATGAGTTGATACCACGGGTGGC | 0.33 |
| CAGCCTGGGTCAGGGCCAGTATAGGAGGAACGTT | -1.68 |

| Sequence | PBM binding z-score |
| --- | --- |
| CCTTACGGGTCACGAGGTTATAACACGACGAGCG | 0.726 |
| TCTGCGAGGTCAACGATGGTCAGCTAATCTGCTA | 1.25 |
| GCTAGCAGCCCATTTGGGTCACTCAATGACGGGC | -1.56 |
| CCTGCTGGGTCAATGGTCAGCTAAAGCAGCTCGC | -0.684 |
| TAGCCTAAGTCATTCAGGGGCCAGTATAGAAAGC | 0.2 |
| CCTTACGGGTCACTAACAGGTTATAGCATTTGGA | 0.395 |
| TTCCCAAGGTGAAAGGTCGTTGATGCACGCCTTG | -0.0355 |
| AGAACGAGGGCACGCTGAGTTGATATCAGAGTAG | -0.135 |
| CTACCAAGGTGAACAAGGTCGTGGATTACTATTC | -0.0966 |
| CGAACTAGGGCAAGGACAGTGAATCTCCGCACGC | -0.116 |
| CGAATTAGGTCAGAACAGGACAGTGAAGGATGAT | 1.42 |
| GCTCCTAGGTCAGGTTGGTCAGCTAACGGGTACG | -0.79 |
| TTACCTAGGTGAAAGGTCGTTGATGCACGCCTTG | 0.889 |
| TCTATTAGTTGATTAGGGCAACCAAAACAGCGGA | 1.68 |
| TCGAGTTGGTCAAAGGTCACACACTCGAAATGCG | 1.49 |
| CAAACTAGGTCACGAAAGGACAAAGTCGAATGAC | 2.82 |
| TAGCCTAGGTCAGATCGAGCCAGTATACGCTATA | -0.42 |
| AATACAGGGTCACTAGGCCAGACTAGGTACGAAT | 1.09 |
| CGTCCGAGGTCAGAGAGGTCAGTGAATGCCGAGT | -0.203 |
| CAAACTAAGTCACAGAGGTCAAAGTCCGTGCGTA | 0.368 |
